In PubChem BioAssay (NCI) one finds growth data, which are given here for 40 molecules.

Each structure is given as a SMILES string. This is part of a sample that, as a whole, favours compounds with a hit. Of some 83,000 tested, about 20% had one in any assay.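 Single-concentration screen, 48 h exposure, 96-well plates. Endpoint: percent growth. Below 10 = active.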 Values without a mark were called inactive. Activity calls are given as the source filed them.

For the test, the system named is SW-620 colon. Put plainly: NCI-60 one-dose screen, 48 h (100 = growth as untreated, 0 = no growth, -100 = all killed). Particulars: 10 µM unless noted. On the procedure:
Growth inhibition of the SW-620 human tumor cell line is measured as a screen for anti-cancer activity. Cells are grown in 96 well plates and exposed to the test compound for 48 hours. Compounds are tested at a single concentration, which is 10^-5 M for most compounds. The reported endpoint is percent growth (GI% or GIPRCNT), where numbers from 0 - 100% represent growth inhibition, and numbers from -100% - 0 represent cell death. For example, a value of 40 represents 60% growth inhibition. A value of 0 means no net growth occurred over the course of the experiment. A value of -40 indicates 40% of cells at the beginning of the experiment died by the end of the experiment. A value of -100 means all cells are dead at the end of the experiment.
NCI-60 Human Tumor Cell Lines Screen was performed using the standard one-dose NCI protocol, which is described in more detail at https://dtp.cancer.gov/discovery_development/nci-60/default.htm.
Compounds with GIPRCNT values below 10 were considered active. Activity score was based on GIPRCNT using the following formula: […]
Score is 0 for GIPRCNT values of 100 or above, 50 for GIPRCNT values of 0, and 100 for GIPRCNT values of -100.
Consider `Clc1cn2cc(-c3ccc(Cl)c(Cl)c3Cl)nc2s1`, for which the growth is 111%.
The same measure for `CC(=O)c1c(C)nc(-c2cc(C)cc(Cl)c2)nc1-c1cccc(Oc2ccccc2)c1`: 25.7%; for `COc1ccc(-c2nn(-c3cccc(Cl)c3)cc2/C=C2\C(=N)N(c3ccccc3)N=C2N)cc1`: 32.5%.
On to `COC(=O)c1ccc(NC(N)=NCCC(C)(C)c2ccc(C(F)(F)F)cc2)nc1`, for which the growth is 25%.
Regarding `CC[C@H](Nc1nc(N)nc(N)c1Cl)c1nc2cccc(NCc3ccc(C(=O)NO)cc3)c2c(=O)n1-c1ccccc1`, the growth was 19.9%.
As for `COc1ccc(-c2nc(-c3ccccc3OCc3ccccc3OC)nc(C)c2C(C)=O)cc1`, the growth was 67.5%.
As for `C=CC[C@]1(O)CC[C@H]2[C@@H]3CCc4cc(O)ccc4[C@H]3CC[C@@]21C`, the growth was 92%.
The value for `Fc1[nH]nc2ccc([C@@H]3Nc4ccc5[nH]ncc5c4[C@H]4C5CCC(C5)[C@@H]34)cc12` (stereo not given in full) was 23.9%; that for `CN1CCN(Cc2ccc(NC(=O)c3cncc(C#Cc4ncc5cnccn45)c3)cc2C(F)(F)F)CC1` was 22%; that for `COc1ccc(NC(=O)C2c3ccccc3C(=O)N(CC(C)C)C2c2cccs2)cc1` (stereo not given) was 92%.
In the case of `CCn1c(CN2CCN(Cc3ccccc3)CC2)nc2cc(NC(=O)c3cccs3)ccc21`, the growth was -82.8% (active).
In the case of `O=C(NCC(c1ccsc1)N1CCCCCC1)c1ccc(C(F)(F)F)cc1` (stereo not given), the growth was 96.6%.
The value for `COC1CC(N)C2OC(c3ccccc3)OCC2O1` (stereo not given) was 99.6%; that for `CCOc1c(C#N)c2c(N)ncnc2n1C1OC(CO)C(O)C1O` (stereo not given) was 4.66% (active).
The same measure for `Oc1[nH]c2ccc(Cl)cc2c1/C=c1/ccc2c(c1)N=C(c1ccc(F)cc1)N=2`: 19.3%.
The same measure for `O=c1c2sc3ccccc3c2nnn1-c1ccc(F)c(Cl)c1`: 62.3%; for `Clc1ccc2c(c1)-n1cccc1C(c1ccc3ccccc3c1)=NC2`: 88%.
As to `COc1ccc(-c2[nH]nc(N)c2-c2cc(OC)c(OC)c(OC)c2)cc1`, the growth was 23%.
The value for `CCCCn1cnc(-c2cc(-c3ccccc3)cc(C(F)(F)F)c2)n1` was 96%; that for `c1ccc2c(Cc3csc4ccccc34)csc2c1` was 62.6%.
For `COc1ccc(/C=C(/C(=O)N2CCN(c3ccccc3)CC2)c2cc(OC)c(OC)c(OC)c2)cc1N`, the growth is 25.9%.
With `Cc1cc(C)cc(NC(=O)Cn2nncc2CN2C(=O)CSC2=O)c1`, the growth was 99.7%.
The value for `C=CCn1c(C)nc2cc(Nc3nc(N4CCOCC4)nc4nc[nH]c34)ccc21` was 93.1%; that for `Cc1ccc2cc3c(NC(=O)c4cccnc4)nn(C)c3nc2c1` was 92.5%; that for `COc1ccc(/C(=C\c2cc(OC)c(OC)c(OC)c2)C(=O)Nc2nc3ccc(Cl)cc3s2)cc1` was 105%.
The same measure for `O=C(N=Nc1c(Cl)c(O)c2ccccc2c1O)C(=O)Nc1cccc(C(F)(F)F)c1`: 63.6%; for `CC(=O)[C@H]1CC[C@H]2[C@@H]3CC[C@H]4CC=CC[C@]4(C)[C@H]3CC[C@]12C`: 101%; for `O=[N+]([O-])c1ccccc1CN1CCCCC1`: 106%.
With `COc1cccc(NC(=O)c2c(-c3ccccc3)c(-c3ccccc3)n[nH]c2=O)c1`, the growth is 98.7%.
For `O=C1Cc2c([nH]c3ccc([N+](=O)[O-])cc23)-c2ccccc2N1`, the growth was -3.84% (active).
As for `COc1cc(C2C=C(C)N=C3SC=NN32)cc(OC)c1OC` (stereo not given), the growth is 105%.
The value for `FC(F)(F)C1=NNC(c2ccc3ccccc3c2)=NN1` was 97.9%; that for `C#CC[C@@H]1C[C@]2(C)[C@H]3CC=C4[C@H]5[C@@H](C)[C@H](C)CC[C@]5(C(=O)NCCCN5CCN(CCCN)CC5)CC[C@@]4(C)[C@]3(C)CC[C@H]2C(C)(C)[C@H]1OC(C)=O` was -51% (active).
With `C/C(=N\OC(=O)Nc1cccc(Cl)c1)c1ccccc1`, the growth was 95.3%.
As for `COc1cc2c(cc1I)-c1c(cc(OC)c(OC)c1OC)CC[C@@H]2NC(C)=O`, the growth is 10.3%.
As for `O=C1C=CC(=O)N1CO`, the growth is 115%.
The value for `COc1cc(-c2n/c(=C\c3c(O)[nH]c4cc(Cl)ccc34)cc3c2=Nc2ccccc2-3)cc(OC)c1OC` was 41.5%.
With `COc1cc(C2=NOC(c3cc(OC)c(OC)c(OC)c3)C2)ccc1OCCCCOc1cc2c(cc1OC)C(=O)N1CCC[C@H]1C=N2` (stereo not given in full), the growth is -31.7% (active).
Take `Cc1n(Cc2ccc3ccccc3n2)cc[n+]1Cc1ccc2ccccc2c1`: the growth was 20.6%.
The value for `CNCCCNc1ccnc2cc(Cl)ccc12` was -23.3% (active).
